# Only some compounds are listed: those with a hit (about 3.9% of all), similar ones and a draw of the others.
# SARS 3CLpro inh: SARS-CoV 3CLpro protease inhibition; inhibition, % at 6 µM; AID 1706; recombinant SARS-CoV 3CLpro, quenched FRET peptide cleavage; 290,000 tested, 0.14% active; in the data active means inhibition above about 12%
# GDH-TPI counter: counter-screen for M. tuberculosis FBA inhibitors: GDH-TPI coupled enzymes. AID 588335. inhibition, % at 4.8 µM. 360,000 tested, 1.2% active. GDH-TPI coupled enzyme counterscreen, NADH absorbance; in the data active means inhibition above about 30%
# FBA Mtb inh: inhibits M. tuberculosis FBA enzyme. AID 588726. P9WQA3. inhibition, % at 1 µM. purified M. tuberculosis FBA, fluorescence read-out. 360,000 tested, 2.3% active; in the data active means inhibition above about 27%
# Target sequence (P9WQA3 whole entry, looked up): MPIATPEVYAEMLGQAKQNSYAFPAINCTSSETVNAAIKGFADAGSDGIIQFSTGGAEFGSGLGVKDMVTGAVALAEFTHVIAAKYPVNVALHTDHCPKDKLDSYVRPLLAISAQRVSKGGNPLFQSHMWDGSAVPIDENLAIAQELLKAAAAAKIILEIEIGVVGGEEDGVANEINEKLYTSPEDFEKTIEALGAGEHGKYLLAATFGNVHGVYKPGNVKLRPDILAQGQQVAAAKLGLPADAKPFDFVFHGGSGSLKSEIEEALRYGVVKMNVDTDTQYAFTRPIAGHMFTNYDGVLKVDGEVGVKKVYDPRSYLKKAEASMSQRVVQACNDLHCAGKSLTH
# BH1578 lux ind: inducers of Vibrio cholerae quorum light production without autoinducers; V. cholerae BH1578 lux reporter, luminescence, 6 h; 350,000 tested, 0.16% active; activation, % at 18.7 µM; in the data active means activation mostly above about 9.7%, no sharp cut-off
# PrPC TRFRET: reduces human prion protein on the cell surface. P04156. cell surface PrPC, TR-FRET read-out. inhibition, % at 13.8 µM. 370,000 tested, 0.43% active; in the data active means inhibition above about 24%
# Hits are given with their value; n = inactive; x = no result shown; + = active, no number.
SMILES,SARS 3CLpro inh,GDH-TPI counter,FBA Mtb inh,BH1578 lux ind,PrPC TRFRET
COc1cc(C2C=C(c3cccs3)Nc3ncnn32)cc(OC)c1OC (stereo not drawn),n,41.5,n,n,x
COC(=O)c1ccc(COc2ccc3c(C)c(C)c(=O)oc3c2C)o1,n,x,x,n,x
CCC(=O)c1cn(CC(=O)Nc2cccc(C)c2C)c2ccccc12,n,n,n,n,n
COc1cccc(N2CCN(C(=O)C3CCN(C(=O)Nc4ccccc4)CC3)CC2)c1,x,n,n,n,n
COc1ccc(C2CC(c3cccs3)=NN2C(=O)CCCC(=O)O)cc1OC (stereo not drawn),x,n,n,n,n
Cc1c(O)c(=O)c2ccccc2n1C,n,n,150,n,n
CCn1c(=S)sc2c(=O)n(-c3ccccc3)c(=S)[nH]c21,n,35,n,n,n
COc1ccc(NS(=O)(=O)c2ccc(C)c(C(=O)NCC(c3ccco3)N(C)C)c2)cc1 (stereo not drawn),x,n,n,n,n
COc1ccc(OC)c(-c2cc(C(=O)N3CCCc4ccccc43)no2)c1,n,34.1,n,n,n
O=c1c(Cl)c(N/N=C/c2ccc(Br)cc2)cnn1-c1ccccc1,n,55.9,n,n,n
COc1ccc(CN(C)C(=O)Cn2cc(C)c(=O)[nH]c2=O)cc1OC,x,n,n,n,n
O=C(Cc1ccc(Cl)cc1)NC1CCCCCC1,n,n,n,n,n
CCN1CCN(c2cc(C)c3cc(NC(=O)c4cc(OC)cc(OC)c4)ccc3n2)CC1,n,34,n,n,n
CCOC(=O)C1CCCN(C(=O)c2cn(CC)c3ccc(S(=O)(=O)N4CCCC4)cc3c2=O)C1 (stereo not drawn),n,38,n,n,n
O=C(O)CN1C(=O)/C(=C/c2ccccc2Cl)Oc2ccccc21,n,n,130,n,n
CC1(c2cccc(Br)c2)NC(=O)N(CC(=O)N2CCc3ccccc32)C1=O (stereo not drawn),x,n,n,n,n
OCCO,x,n,n,n,n
Cc1cc(C)cc(C(=O)N2CCC3(CC2)NCCc2[nH]cnc23)c1,n,n,n,n,n
O=C(N/N=C/c1ccccc1)c1cc(-c2ccc3c(c2)OCO3)n[nH]1,n,n,n,n,n
COC(=O)[C@]12C=CCN1[C@@H](c1ccc(OC)c(OC)c1)c1c(c3ccccc3n1S(=O)(=O)c1ccc(C)cc1)C2,x,x,x,x,n
Cc1ccc(S(=O)(=O)N(CCCc2c(C)nc[nH]c2=O)c2ccccc2)cc1,x,n,n,n,n
O=C(N/N=C/C(Cl)=C\c1ccccc1)c1ccco1,n,33,n,n,n
Cc1cccc(C(=O)N[C@H](C(=O)Nc2ncc(C)s2)C(C)C)c1,n,n,n,n,41.0
CCn1c(=O)c(=O)[nH]c2cc(C(=O)NC3CCCc4ccccc43)ccc21 (stereo not drawn),n,31,n,n,n
Oc1cccc(C=NNc2ccccn2)c1,x,n,n,n,n
SMILES,SARS 3CLpro inh,GDH-TPI counter,FBA Mtb inh,BH1578 lux ind,PrPC TRFRET
CN(C)c1ccc(/C=N/NC(=O)c2ccc3c(c2)OCO3)cc1,n,42,n,n,n
CCOC(=O)[C@]12Cc3cc(C)ccc3[C@H]1N(C1CCCCC1)C(=O)c1ccccc12,x,x,x,x,38
CCC(=O)NC(=S)Nc1ccc2oc(-c3ccc(OC)cc3)nc2c1,n,n,n,n,n
O=C1CC(c2ccc(Cl)cc2)CC(O)=C1C=NCCO (stereo not drawn),n,n,n,n,n
COc1ccc(N2CCN(C(CNC(=O)c3ccc4c(c3)OCO4)c3cccnc3)CC2)cc1 (stereo not drawn),n,n,n,+,n
COc1ccc(C(=O)NNC(=S)NC(=O)c2cc(-c3ccccc3)nc3ccccc23)cc1,n,33.5,n,n,n
COCCSc1ccccc1C(=O)NCc1cccnc1,n,n,n,n,n
O=C(Nc1nc(-c2cccs2)c(-c2ccccc2)s1)c1ccco1,n,n,n,n,n
COCCCNC(=O)c1ccc2c(c1)ncn2-c1ccc(C)cc1C,n,n,150.3,n,n
COc1ccc(N(C)S(=O)(=O)c2cccc(C(=O)N3CCN(Cc4ccc5c(c4)OCO5)CC3)c2)cc1,x,n,n,n,n
Cc1ccc(C(C)(C)C)cc1S(=O)(=O)Nc1nc2ccccc2nc1Cl,n,n,n,n,26.8
COC(=O)C1=CN(C)C=C(C(=O)OC)C1c1ccccc1Cl,n,n,199,n,n
CCOC(=O)CC(=O)CSc1nc2c(sc(=S)n2-c2ccccc2)c(=O)[nH]1,n,n,n,n,n
COCCNC(=O)/C(C#N)=C/c1c(N2CCN(c3ccccc3)CC2)nc2c(C)cccn2c1=O,n,n,n,n,n
COc1cc(/C=N/NC(=O)c2ccc(COc3cc(C)ccc3C(C)C)cc2)cc(OC)c1O,n,n,n,n,n
CCN1C=C(C(=O)OC)C(c2cccc(C)c2)C(C(=O)OC)=C1,n,n,+,n,n
